CtBP-E1A inh: CtBP/E1A binding inhibition; AlphaScreen GST-E1A/His-CtBP binding, 1536-well; active compounds read low; activity change, % (no concentration beside the values); hit rate 0.49% among 340,000; AID 651724; in the data active means activity change below about -65%; inconclusive means mostly about -30% to -63%
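Protein mix (5X: 125 nM each GST-E1A, His-CtBP) was incubated with pinned compound 2 h at 37 deg C in dark, in 50 mM Tris pH 8.0 buffer with 300 mM NaCl. Glutathione donor and nickel acceptor beads followed; AlphaScreen signal read after 1 h.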
IL1B secr inh: blocks inflammasome-driven IL-1 beta release; THP-1 LPS/ATP IL-1B secretion, AlphaLISA, 16 h; active compounds read low; activity change, % at 57.5 µM; hit rate 4.7% among 360,000; AID 743279; in the data active means activity change below about -50%; inconclusive means mostly about -30% to -49%
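Secreted IL-1B measured by AlphaLISA bead assay after 16 h compound exposure of THP-1 cells; compounds (final up to 57.5 uM) added 1 h before LPS (250 ng/mL) and ATP (1.25 mM) stimulation; lower signal means less secretion.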
TDP1 cell CPT: growth inhibition of DT40 Tdp1-/-;hTDP1 cells with camptothecin (screen for TDP1 inhibitors); hit rate 12% among 420,000; chicken DT40 Tdp1-/-;hTDP1 cells + 20 nM CPT, ATP luminescence, 48 h; Potency, µM (titrated, usually from 46.2 µM), without a hit: at the highest dose activity change, negative = growth inhibition, actives largely listed as inhibitors; further: potency means the concentration at half of the fitted maximal effect; nearly all actives have a fitted effect of over 55% in size
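Chicken DT40 Tdp1-/- cells stably complemented with human TDP1 were seeded at 400 cells/well in medium containing 20 nM camptothecin, exposed to pin-transferred compounds, and grown at 37 °C for at least 48 hr. Viability was read as ATP luminescence.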
TDP1 block: blocks human tyrosyl-DNA phosphodiesterase 1 | Q9NUW8 | recombinant TDP1, AlphaScreen DNA substrate cleavage | Potency, µM (highest dose often 130 µM), inactives show at the top dose activity change, negative = inhibition, usual class: inhibitors | hit rate 0.28% among 350,000 | AID 485290; further: potency means the concentration at half of the fitted maximal effect; nearly all actives have a fitted effect of over 40% in size
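Signal: AlphaScreen proximity between streptavidin donor and anti-FITC acceptor beads on intact substrate. Reaction: Tdp1 1 nM, substrate 15 nM final, 5 min RT after 15 min compound preincubation.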
Six1-Eya2 inh: blocks human Six1 binding to Eya2; activity change, % (concentration not given with the values); hit rate 0.56% among 360,000; AlphaScreen GST-Six1/His-Eya2 binding, biochemical; active compounds read low; in the data active means activity change below about -65%; inconclusive means mostly about -30% to -63%
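Homogeneous AlphaScreen proximity assay pairing GST-Six1 with His-tagged Eya2 (added as 5X mix: 250 nM and 500 nM) in 50 mM Tris pH 8.0, 300 mM NaCl, 1 mM TCEP. Glutathione donor and nickel acceptor beads; 1 h, 37 °C, dark.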
DT40 TDP1 no CPT: qHTS for Inhibitors of human tyrosyl-DNA phosphodiesterase 1 (TDP1): qHTS in cells in absence of CPT; hit rate 15% among 420,000; Potency, µM (top dose mostly 46.2 µM), without a hit: top-dose activity change, negative = growth inhibition, actives largely listed as inhibitors; DT40 Tdp1-/- hTDP1 cells, no CPT, ATP luminescence, 48 h; further: potency means the concentration at half of the fitted maximal effect; nearly all actives have a fitted effect of over 55% in size
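Luminescent ATP content (CellTiter-Glo) served as the growth readout. Knockout chicken DT40 cells expressing human TDP1 were exposed to compounds without camptothecin for a minimum 48 hr at 37 °C.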
Active calls of the source: *; i = inactive; ? = inconclusive; . = no result shown; [ ] = remark or other dose. Sampled rows, rich in hits. Any-hit rate of the full collection: about 18%. Unless noted, the call rests on the fitted dose curve; in most records, active means well fitted curve in the direction sought with a large enough effect; inconclusive means small, poorly fitted or top-dose-only effect, or another doubt; inactive means no such curve, though single readings can be large; an effect the other way counts as inactive or inconclusive. On the % scale 0 is the no-effect control and ±100 the full control effect.

SMILES	CtBP-E1A inh	IL1B secr inh	TDP1 cell CPT	TDP1 block	Six1-Eya2 inh	DT40 TDP1 no CPT
CC(C)(C)C(=O)NCCc1csc2nc(-c3ccc(F)cc3)nn12	.	.	?	0%	.	15µM*
C#CCN(C[C@@H]1[C@@H](OC(=O)NC2CCCC2)[C@@H](OC(=O)NC2CCCC2)Cn2c(=O)ccc(=O)n21)S(=O)(=O)c1ccc(C)cc1	-17	0	2.6µM*	.	0	2.3µM*
Cn1c(=O)[nH]c(=O)c2c1nc(SCC(=O)O)n2Cc1ccccc1	.	6	4%	6%	-4	4%
O=C(CCN1C(=O)C2C3CCC(C3)C2C1=O)Nc1ccc(Br)cc1 (stereo unspecified)	8	-6	0%	1%	-4	-15%
O=C1c2ccccc2C(=O)N1CCSc1nnc(-c2ccco2)n1Cc1ccccc1	3	0	-26%	5%	-1	-16%
Cc1cccc2[nH]c3c(N4CC=C(c5ccc(F)cc5)CC4)ncnc3c12	-4	-92*	13µM*	2%	-22	15µM*
Cc1nc(-c2ccc(S(=O)(=O)N3CCCCCC3)cc2)cs1	2	-13	?	4%	-2	?
COc1ccc(CNC(=O)C2CCN(c3nnc(C)c4c(C)n(-c5ccc(C)cc5)nc34)CC2)cc1	.	.	?	3%	.	16µM*
CCc1cc2c(nc1CC)CCN(CC/C(C)=N/O[C@@H](C)CN1CCCc3nc(C)c(C)cc31)C2	.	.	.	7%[21 µM]	.	.
CN(CCCN1c2ccccc2CCc2ccccc21)CC(=O)c1ccc(Cl)cc1	.	.	?	18%	.	?
Cc1ccc(C(=O)C=Cc2ccc3c(c2)OCO3)c(C)c1	0	?	?	.	5	?
O=C(COC(=O)c1ccc(S(=O)(=O)N2CCCCC2)cc1)NCc1ccccc1	-17	8	-6%	-3%	17	-25%
O=C(c1ccco1)N1CCN(c2ccc([N+](=O)[O-])cc2Cl)CC1	-3	-5	?	.	-1	?
C/C=C/c1ccc(OCC(=O)O)c(OC)c1	0	16	-2%	3%	10	-16%
Cc1ccc(S(=O)(=O)c2nc(-c3ccccc3Cl)oc2NCCCN2CCOCC2)cc1	-13	i	?	2%	-8	26µM*
COC(=O)[C@@]1(Cc2ccc(OC)cc2)[C@H]2c3cc(C(=O)N(C)C)n(Cc4ccc(OC(F)(F)F)cc4)c3C[C@H]2CN1C(=O)c1ccccc1	-12	-62*	21µM*	5%	-18	21µM*
COc1ccc(-c2nn(-c3ccccc3)cc2/C=N/Nc2ccc3ccccc3n2)cc1OC	1	-25	3.3µM*	10%	-7	4.1µM*
COc1cccc(NS(=O)(=O)c2ccc3c(c2)N(C(C)=O)CCS3)c1	-1	13	?	3%	1	?
Cc1c(CCOC(=O)c2cc([N+](=O)[O-])cc([N+](=O)[O-])c2)sc[n+]1CC(=O)c1ccccc1	-3	7	-25%	5%	-8	0%
C=C(C)CC1Nc2ccccc2NC1CC(=C)C (stereo unspecified)	-10	-6	-25%	3%	-17	-26%
CCSc1nc2sc3c(c2c(=O)n1-c1ccc(OC)cc1)CCN(C)C3	-6	-17	?	5%	1	16µM*

Source: PubChem BioAssay (National Center for Advancing Translational Sciences (NCATS))
